These results are taken from PubChem BioAssay AID1117267 (The Scripps Research Institute Molecular Screening Center, 2014).

The whole screen tested about 92,000 compounds, of which about 1,200 (1.3%) were called active. Shown is part of a subset that was picked to be rich in actives. A number with no mark means an inactive call.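 How the source made its calls: active means activation above the mean of all tested compounds plus 3 SD (cut at about 9.5% in these data); inactive means the rest.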

A short description of the experiment: TTR transcription activators in neuroblastoma reporter cells, primary screen, cell-based, luminescence, SH-SY5Y, TTR promoter Gaussia luciferase (AID 1117267).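 Further: cells exposed to compounds for one day before reading; 0% = median of all test compound wells on the plate.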 As to conditions: at 16.7 µM, hits give high values, 100% = recombinant luciferase protein wells.
In the case of `COc1ccc(C(C)NC(=O)C23CC4CC(CC(C4)C2)C3)cc1` (stereo not drawn), the activation is 0.59%. For the compound `O=C(NNC(=O)c1cc(S(=O)(=O)N2CCCCC2)ccc1Cl)c1ccccc1O`, the activation is 11.9% (active). For `C=CCN(C(=O)Nc1ccc2c(c1)nc(C)n2C)c1ccccc1`, the activation is 5.19%. `COc1cc(NS(=O)(=O)c2ccc(NC(=O)CN3C(=O)c4ccccc4C3=O)cc2)ncn1`: the activation was 0.85%.

For the compound `COc1ccc(CCNC(=O)COc2ccc3c(c2)OCO3)cc1`, the activation is -1.39%. Consider `Cc1cc(C)n2ncc(C(=O)Nc3ccc4c(c3)OCCO4)c2n1`, for which the activation was 2.76%. On to `Cc1nn(C)cc1S(=O)(=O)N1CCN(c2ccc(F)cc2)CC1`, for which the activation is 5.22%. Under `Cc1ccc(Sc2cc(C(=O)c3ccccc3C(=O)O)ccc2[N+](=O)[O-])cc1` stands 1.71%; under `N=c1ccn(CC(=O)NC(N)=O)c2ccccc12`, 10.4% (active). Consider `COc1ccc(S(=O)(=O)N(CC(=O)N/N=C/c2ccccc2C(=O)O)c2ccccc2OC)cc1`, for which the activation is -0.82%. With `Cc1nnc(SCC(=O)NNC(=O)c2ccc(Cl)cc2)n1CC1CCCO1` (stereo not drawn), the activation is -0.27%. As to `COc1ccc(NS(=O)(=O)c2ccc(C(=O)Nc3c(C)n(C)n(-c4ccccc4)c3=O)cc2)cc1`, the activation was -1.99%. As to `Cc1cccc(C(=O)OC(C)CN2CCCC2)c1` (stereo not drawn), the activation is 2.07%. As for `O=C(C1=C(O)C(=O)N(CCOCCO)C1c1ccccn1)c1cccs1` (stereo not drawn), the activation was -0.44%. For the compound `Cc1cc(C)c2nc3nc(C)cc(C)c3c(N)c2c1`, the activation is 13.6% (active). With `CCc1ccccc1OCC(=O)Nc1ccc(C)c(S(=O)(=O)N2CCCCCC2)c1`, the activation is -2%. For `CC1CN(C(=S)Nc2ccc(Br)cc2Cl)CC(C)O1` (stereo not drawn), the activation is -0.06%.

Consider `CCOc1cccc(NC(=O)C2CCCN(S(=O)(=O)c3ccc(OC)cc3)C2)c1` (stereo not drawn), for which the activation is -2.33%.

Consider `Cc1nc2nc(C)c(CCC(=O)N3CCN(c4ccccc4)CC3)c(C)n2n1`, for which the activation is 25.8% (active).

On to `COc1cccc2cc(/C(C)=N/NC(=O)c3ccco3)oc12`, for which the activation is 1.86%. The value for `Cc1ccc(NC(=O)CN(C)Cc2ccc(F)cc2)c([N+](=O)[O-])c1` was 2.25%; that for `CCC(=O)c1c(CC)c2n3c1=CC[C@H]3CC(Br)C=2` (stereo partly drawn) was -0.76%; that for `CC(NC(=O)CCCC1CCCCC1)c1ccc(S(N)(=O)=O)cc1` (stereo not drawn) was -0.93%. The value for `O=C(O)C1OC(C(=O)O)C2C1C(F)(F)C2(F)F` (stereo not drawn) was 15.5% (active).

With `Cn1nc(-c2ccccc2)c2cc([N+](=O)[O-])ccc21`, the activation was 2.37%. Regarding `COc1ccc(C2c3ccc(O)cc3Oc3ncn(CCCO)c(=N)c32)cc1OC` (stereo not drawn), the activation is 9.86% (active).

As for `Cc1ccn(CC(=O)N2N=C(C(F)F)CC2(O)C(F)F)n1` (stereo not drawn), the activation was -1.11%. As for `Cc1nc(Cl)cc(N/N=C/c2ccccc2)n1`, the activation is -2.14%. Turning to `COc1ccc(Cn2ccc3ccc(-c4ccc5ccn(Cc6ccccc6C)c5c4)cc32)cc1`, the activation is 2.53%. Regarding `CN(CCc1ccccc1)C(=O)c1cccc(NC(=O)Cc2cccc(NC(=O)C3CCCN(C(=O)CCc4ccccc4)C3)c2)c1` (stereo not drawn), the activation was -4.56%. Under `O=C(COC(=O)c1cc(S(=O)(=O)N2CCCCC2)ccc1Cl)NCc1ccco1` stands 2.03%. For the compound `Cn1c(=O)c2cc(S(=O)(=O)NCCC(=O)Nc3ccc(F)cc3F)ccc2n(C)c1=O`, the activation is 0.89%. In the case of `O=C1CN(C(=O)COC(=O)/C=C/c2ccc(F)cc2)c2ccccc2N1`, the activation was 0.24%. On to `Nc1nc(SCC(=O)Nc2ccc(Cl)c([N+](=O)[O-])c2)n[nH]1`, for which the activation is 9.76% (active). For `C(#CCN1CCOCC1)CCCN1CCOCC1`, the activation was 0.16%. Under `COc1ccc(S(=O)(=O)NCC(=O)NCc2cc(=O)n(C)c(=O)n2C)cc1F` stands 53.5% (active). Take `O=C(O)Cn1c(Cc2ccccc2)nc2ccccc21`: the activation is 20.6% (active).

As to `COc1ccc(N(C)C(=O)C2CCN(S(=O)(=O)c3cccc4nsnc34)CC2)cc1`, the activation is -0.63%. Consider `O=C(NNS(=O)(=O)c1ccccc1)c1cnn(-c2ccc(Cl)cc2)c1C(F)(F)F`, for which the activation is -0.1%.

With `CCCNC(=O)C(=O)Nc1cc2c3c(c1)CCC(=O)N3CCC2`, the activation is 0.51%. Regarding `O=C(NCCCNC(=O)c1ccccc1Cl)c1cnccn1`, the activation is 17.1% (active). Turning to `CC1CCN(CCC(=O)Nc2ccccc2)CC1`, the activation was 0.42%. As for `C#CCOCCOCCOCCNc1nc(N2CCOCC2)nc(N2CCN(C(=O)[C@H](Cc3ccc(O)cc3)n3cc(CCO)nn3)CC2)n1`, the activation was -0.17%. `CCC(C)C(=O)Nc1ccccc1N1CCN(c2ccc(F)cc2)CC1` (stereo not drawn): the activation was 1.32%. Under `CCCNC(=O)c1onc(CSc2ccc(F)cc2)c1C(=O)NC(C)C` stands -2.47%. `CCN(C(=O)COC(=O)c1ccccc1O)c1cccc2ccccc12`: the activation was -1.17%. Take `N#Cc1ccc(CSc2nnc(-c3ccccn3)n2-c2ccc(Cl)cc2)cc1`: the activation was 28% (active). The value for `O=S(=O)(NCCc1ccccc1)c1ccccc1` was 0.09%; that for `C=CCN(Cc1nc(-c2cc(OC)c3c(c2)OCO3)oc1C)C1CCS(=O)(=O)C1` (stereo not drawn) was -0.47%; that for `c1ccc(-c2c[nH]c(-c3ccccc3)c2)cc1` was -1.9%. The value for `Cc1ccc(NC(=O)CC(=O)Nc2ccc(C)cc2)cc1` was 5.18%.

Consider `NC(=O)c1oc2ccccc2c1NC(=O)CS(=O)(=O)c1ccccc1`, for which the activation is -0.61%.

Consider `COC[C@@H]1CCCN1c1ccc2c(c1)O[C@H](C)CCN(C1CC1)S2(=O)=O`, for which the activation is 1.42%.

On to `O=C1CN(C(=O)COc2c(Cl)cccc2Cl)c2ccccc2N1`, for which the activation is -1.21%. Under `Cc1nc(-c2ccc(Cl)cc2)sc1C(=O)NN` stands 35.4% (active); under `COc1cc2c(=O)n(C)c3ccccc3c2cc1OC`, -0.16%; under `Cn1c(=O)c2c(ncn2CC(=O)N2CCN(c3ccccc3)CC2)n(C)c1=O`, 3.74%.

For the compound `O=C(CCC1CCN(C(=O)c2cccc(Cl)c2F)CC1)Nc1ccccc1`, the activation was -1.31%.

For `COc1ccc2[nH]c3c(=O)n(Cc4ccco4)cnc3c2c1`, the activation was 1.08%. As for `FC(F)(F)c1cc(-c2ccco2)nc(N2CCOCC2)n1`, the activation was 2.59%. The value for `COc1ccc(-c2oc3ncn(Cc4ccco4)c(=N)c3c2-c2ccc(OC)cc2)cc1` was 11.8% (active); that for `COc1cccc(OC)c1C(=O)OCC(=O)/C(C#N)=C(\C)N` was -0.74%. Turning to `O=C(CN1CCCCC1)Nc1ccccc1C(=O)NC1CC1`, the activation is 2.49%. Under `O=C(Nc1nncs1)c1cccc(S(=O)(=O)N2CCCCC2)c1` stands 0.77%; under `CCCCc1cc(=O)oc2cc(C)cc(OCc3nn[nH]n3)c12`, 23.1% (active). Regarding `OC(c1ccc(F)cc1)c1ncc(-c2cccc(C(F)(F)F)c2)[nH]1` (stereo not drawn), the activation is 1.67%.

For the compound `Cc1cc(C(=O)CSc2nc(N)cc(=O)[nH]2)c(C)n1Cc1ccco1`, the activation was 0.58%. On to `COC(=O)[C@@]12C[C@@H](CC(=O)N3CCCCC3)C(=O)N(Cc3ccc4c(c3)OCO4)C1=CCC(C)(C)C2`, for which the activation was -2.52%.

Regarding `COc1ccccc1/C=N/Nc1nc(C)c(C(C)=O)s1`, the activation is 0.48%.

Consider `CCN(CC)CCCN=C(N)N`, for which the activation is -0.95%.

Consider `OC(c1ccccc1)(c1ccccc1)C1CCN(CCCOc2ccccc2)CC1`, for which the activation was -2.2%.

With `Clc1ccc(Nc2ncnc3c2nnn3Cc2ccccc2)cc1`, the activation is -0.95%. Take `O=C(Nc1ccccc1C(=O)N1CCCCCC1)c1ccccc1Cl`: the activation was 21.4% (active). Turning to `COc1ccc2c(c1)O/C(=C\c1ccccc1O)C2=O`, the activation was -0.14%. As to `O=c1c2c3c(sc2n(CCN2CCCC2)c(=O)n1Cc1ccccc1)CCCCC3`, the activation was 1.57%. Regarding `N#CCc1c[nH]c2ccc([N+](=O)[O-])cc12`, the activation is 1.86%. `CC(C(=O)N(C)CC(=O)Nc1ccccc1C(F)(F)F)N1C(=O)c2ccccc2C1=O` (stereo not drawn): the activation was 2.02%. As for `CCOc1ccc(N=C2NC(=O)S/C2=C\c2ccc(O)cc2)cc1`, the activation was 11.2% (active). As to `CC(Oc1cccc(Cl)c1)C(=O)NC1CC(C)(C)NC(C)(C)C1` (stereo not drawn), the activation was -0.86%. Under `COCCNC(=O)C1CCN(C(=O)C2CC(=O)N(c3ccc(C)cc3)C2)CC1` (stereo not drawn) stands 3.12%; under `CC(=O)Nc1ccc(N2C(=O)CC(Sc3nccc(C)n3)C2=O)cc1` (stereo not drawn), -1.45%. For `COc1cc2c(cc1CNC[C@H]1O[C@@H](n3cnc(C(N)=O)n3)[C@H](O)[C@@H]1O)OCO2`, the activation was 1.81%. As for `CCCCN(CC)C(=O)C1CCCN(S(=O)(=O)c2cccc3nsnc23)C1` (stereo not drawn), the activation was -1.18%. The value for `CCOC(=O)COc1ccc([N+](=O)[O-])cc1` was 0.43%; that for `CC(C)N(C(=O)[C@H]1C[C@H](CC(=O)NCCC2=CCCCC2)C(=O)N2CCc3c([nH]c4cc(CCC(=O)N(C)C)ccc34)[C@]12C)C(C)C` was -0.83%; that for `CCCCN(C)CCNC(=O)C1CCCN(S(=O)(=O)c2cccc3nsnc23)C1` (stereo not drawn) was 14.2% (active). Turning to `COc1ccc(CNc2nccs2)cc1`, the activation is -0.05%. Under `CCC(C(=O)NCc1ccccc1)n1c(Cc2cc(F)cc(F)c2)nc2ccccc21` (stereo not drawn) stands -1.34%; under `O=C(NCc1cccc(C(F)(F)F)c1)c1cccc(S(=O)(=O)N2CCN(Cc3ccccc3)CC2)c1`, -1.01%. Take `Cn1cc(CN2CCCC(CO)C2)c(-c2ccc(Oc3ccccc3)cc2)n1` (stereo not drawn): the activation was 11.1% (active).

For `O=c1[nH]cccc1-c1nc2ccccc2n1Cc1ccc(Cl)cc1`, the activation is 1.33%.

Consider `O=C(N=C1SC2CS(=O)(=O)CC2N1Cc1ccccc1)c1ccccc1` (stereo not drawn), for which the activation was 1.31%.

Turning to `CCOC(=O)c1c(-c2ccccc2)oc2ccc(OCC(=O)NN)cc12`, the activation was 3.27%. For the compound `CC1CCN(S(=O)(=O)c2ccc(S(=O)(=O)NCc3cccnc3)cc2)CC1`, the activation is 1.06%. As for `Nc1nc(SCC(=O)Nc2ccc(Cl)cc2C(F)(F)F)n[nH]1`, the activation is 0.01%. The value for `CCC(C)[C@H]1COCCS(=O)(=O)N1Cc1ccc(C)cc1` (stereo partly drawn) was 1.12%; that for `COc1cccc(/C=C2\SC(=N)N(c3ccc(F)cc3)C2=O)c1` was 3.96%; that for `O=C(Cn1cnc2ccccc21)Nc1ccccc1-c1ccccc1` was -1.54%. Under `CCOC(=O)[C@H]1[C@H]2COc3ccc(OC)cc3[C@@H]2N2C(=O)c3ccc(F)cc3NC(=O)[C@@]12C` stands 1.68%. As for `O=C(NNC1=NCCC1)c1cccc(S(=O)(=O)N2CCCCC2)c1`, the activation is 12% (active).

As for `CCc1nn(CCCC(=O)Nc2ccc(C)c(C)c2)c(=O)c2cc3occc3n12`, the activation is -0.44%.

For `O=C(CN1C(=O)COc2ccccc21)Nc1ccc(F)cc1`, the activation is 2.98%. Regarding `O=C(NCc1ccccc1)C(c1cccnc1)N(C(=O)c1csnn1)c1ccc(F)cc1` (stereo not drawn), the activation is 4.37%.
